The list is not random: actives were taken first. Their share in the collection is about 18%.
DT40 TDP1 CPT = DT40-hTDP1 cell growth loss with CPT; Potency, µM (top dose mostly 46.2 µM), without a hit: at the highest dose activity change, negative = growth inhibition, actives largely listed as inhibitors; 420,000 compounds, 12% hits; chicken DT40 Tdp1-/-;hTDP1 cells + 20 nM CPT, ATP luminescence, 48 h; further: potency means the concentration at half of the fitted maximal effect; on the % scale 0 is the no-effect control and ±100 the full control effect; nearly all actives have a fitted effect of over 55% in size
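Chicken DT40 Tdp1-/- cells stably complemented with human TDP1 were seeded at 400 cells/well in medium containing 20 nM camptothecin, exposed to pin-transferred compounds, and grown at 37 °C for at least 48 hr. Viability was read as ATP luminescence.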
TDP1 inh = TDP1 (human) enzyme inhibition. Q9NUW8. recombinant TDP1, AlphaScreen DNA substrate cleavage. Potency, µM (doses to about 130 µM), inactives show at the highest dose activity change, negative = inhibition, actives largely listed as inhibitors. 350,000 compounds, 0.28% hits. AID 485290; further: potency means the concentration at half of the fitted maximal effect; on the % scale 0 is the no-effect control and ±100 the full control effect; nearly all actives have a fitted effect of over 40% in size
Target sequence (Q9NUW8 whole entry, looked up): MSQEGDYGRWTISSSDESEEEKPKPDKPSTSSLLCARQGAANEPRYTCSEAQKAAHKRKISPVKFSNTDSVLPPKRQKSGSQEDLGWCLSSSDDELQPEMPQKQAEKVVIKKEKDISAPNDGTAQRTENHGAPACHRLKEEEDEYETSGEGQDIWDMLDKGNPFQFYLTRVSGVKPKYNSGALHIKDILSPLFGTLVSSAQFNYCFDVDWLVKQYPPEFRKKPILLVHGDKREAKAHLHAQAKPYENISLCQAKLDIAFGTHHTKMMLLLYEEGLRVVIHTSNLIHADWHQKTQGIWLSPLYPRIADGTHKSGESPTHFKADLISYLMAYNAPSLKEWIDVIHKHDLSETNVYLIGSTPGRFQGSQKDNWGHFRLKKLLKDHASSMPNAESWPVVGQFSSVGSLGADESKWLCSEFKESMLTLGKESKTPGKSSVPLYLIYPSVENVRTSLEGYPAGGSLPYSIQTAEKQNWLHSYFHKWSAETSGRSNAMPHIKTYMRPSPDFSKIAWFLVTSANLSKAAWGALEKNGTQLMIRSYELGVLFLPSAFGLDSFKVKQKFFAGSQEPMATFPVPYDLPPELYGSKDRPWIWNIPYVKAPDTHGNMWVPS
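Enzyme-compound mixtures sat 15 min at room temperature, followed by a 5 min reaction with 15 nM final substrate and 10 min with AlphaScreen beads. Recombinant human Tdp1 was used at 1 nM final.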
IL-1B inflam inh = inhibitors of inflammasome signaling (IL-1 beta secretion) | activity change, % at 57.5 µM | 360,000 compounds, 4.7% hits | AID 743279 | THP-1 LPS/ATP IL-1B secretion, AlphaLISA, 16 h; active compounds read low; in the data active means activity change below about -50%; inconclusive means mostly about -30% to -49%; further: on the % scale 0 is the no-effect control and ±100 the full control effect
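THP-1 cells pretreated 1 hr with compounds (up to 57.5 uM final), then stimulated with LPS (250 ng/mL final) plus ATP (1.25 mM final); secreted IL-1B measured by AlphaLISA after 16 hr, decreased signal indicating inhibition.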
DT40 TDP1 no CPT = qHTS for Inhibitors of human tyrosyl-DNA phosphodiesterase 1 (TDP1): qHTS in cells in absence of CPT. DT40 Tdp1-/- hTDP1 cells, no CPT, ATP luminescence, 48 h. Potency, µM (doses to about 46.2 µM), for the others: at the top dose activity change, negative = growth inhibition, actives largely listed as inhibitors. 420,000 compounds, 15% hits; further: potency means the concentration at half of the fitted maximal effect; on the % scale 0 is the no-effect control and ±100 the full control effect; nearly all actives have a fitted effect of over 55% in size
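Compound effects on proliferation are scored in DT40 Tdp1-/-;hTDP1 cells in the absence of CPT. ATP levels (CellTiter-Glo luminescence) are recorded after a ≥48 hr, 37 °C incubation.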
HepG2 viability = kills HepG2 cells in TGF-b inhibitor counter-screen. Potency, µM (titrated, usually from 46.1 µM), inactives show at the top dose activity change, negative = cytotoxicity, usual class: cytotoxic. 410,000 compounds, 0.76% hits. HepG2 CAGA-GFP viability, ATP luminescence, 18 h; further: potency means the concentration at half of the fitted maximal effect
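HepG2 CAGA-GFP cells (1000/well, DMEM with 1% FBS) received compound, then TGF-beta at 500 pg/mL final, and were incubated 18 hours at 37 degrees C. Viability was read by CellTiter-Glo luminescence. Media-only wells were set as complete cell-killing and DMSO as no toxicity.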
TGFb SMAD3 inh = TGF-b pathway inhibition. HepG2 CAGA-GFP TGF-b/SMAD3 reporter, GFP fluorescence, 18 h; TGF-beta stimulated, 500 pg/mL final. 410,000 compounds, 1.2% hits. AID 588855. Potency, µM (top dose mostly 46.1 µM), without a hit: at the highest dose activity, negative = inhibition, actives largely listed as inhibitors; further: potency means the concentration at half of the fitted maximal effect; on the % scale 0 is the no-effect control and ±100 the full control effect; nearly all actives have a fitted effect of over 65% in size
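GFP signal (ex488/em500-530) from TGF-beta-stimulated HEPG2 CAGA-GFP cells, 500 pg/mL final, 18 h at 37 degrees C in DMEM plus 1% FBS, normalized to unstimulated and DMSO-stimulated controls.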
* = called active by the depositor; u = inconclusive; x = no result given; [ ] = dose if it differs, or a comment. Unless noted, the call rests on the fitted dose curve; in most records, active means well fitted curve in the direction sought with a large enough effect; inconclusive means small, poorly fitted or top-dose-only effect, or another doubt; inactive means no such curve, though single readings can be large; an effect the other way counts as inactive or inconclusive.

SMILES	DT40 TDP1 CPT	TDP1 inh	IL-1B inflam inh	DT40 TDP1 no CPT	HepG2 viability	TGFb SMAD3 inh
COc1ccc(C(CNC(=O)COc2ccccc2)N2CCOCC2)cc1 (stereo not drawn)	6.8%	-0.1%	-1.2	3.2%	-3.6%	0.0%
CC1=C(/C=C/C(C)=C/C=C/C(C)=C\CO)C(C)(C)CCC1	18.4µM*	8.5%	x	u	x	x
Cc1cc2occ(CC(=O)Nc3nnc(C4CC4)s3)c2cc1C	-25.9%	-1.0%	18.7	-16.4%	0.3%	-16.8%
CCNC(=S)N(CCc1c(C)[nH]c2ccccc12)Cc1cc(OC)c(OC)c(OC)c1	16.4µM*	9.2%	-26.1	10.3µM*	-10.1%	-18.6%
CCC(Oc1ccccc1)C(=O)N1CCN(Cc2cc(=O)n3nc(-c4cccc(C)c4)sc3n2)CC1 (stereo not drawn)	u	10.8%	x	23.1µM*	-18.3%	u
c1cncc(-c2nc3cc4ccccc4cc3[nH]2)c1	u	2.0%	-84.5*	u	-42.7%	u
COc1cc(/C=C2\SC(c3ccc(C)cc3)=NC2=O)cc(OC)c1OC	-4.6%	2.6%	27.4	-29.0%	-0.5%	2.4%
CCn1c2c(c(=O)n3ncc(C(=O)Nc4ccc(F)cc4Cl)c13)CN(Cc1ccc(OC)cc1)CC2	u	0.6%	x	23.1µM*	-15.9%	u
CCN(CC)CCOc1nnc(-c2ccc(C)cc2)c2ccccc12	u	2.2%	-56.9*	14.6µM*	-5.6%	-1.2%
C=CS(=O)(=O)N(Cc1ccc(Cl)c(Cl)c1)C[C@@H](O)CO	20.6µM*	0.6%[56.1 µM]	-103.8*	20.6µM*	-3.2%	-10.6%
CCN(CC)Cc1ccc(Nc2ccnc3cc(Cl)ccc23)cc1O	7.31µM*	3.4%	x	6.51µM*	x	x
CC(=O)Nc1ccc(CN(C)c2c(C)nc3ccc(C(=O)N4CCN(c5ccccc5)CC4)cn23)cc1	23.1µM*	x	31.5	u	-19.4%	-6.2%
COc1ccc(-n2nc(C(=O)NCC(=O)Nc3cccc(Cl)c3)c3ccccc3c2=O)cc1	u	-0.9%	-3.1	u	0.2%	7.8%
COc1cc(NC(=O)N[C@@H](Cc2c[nH]c3ccccc23)C(=O)O)c(C(=O)O)cc1OC	13.2%	x	14.7	-11.5%	9.6%	21.8%
Cc1cc(OCC(=O)Nn2cnnc2)c(C)cc1Br	1.0%	2.1%	-16.2	-21.7%	-6.0%	3.7%
COc1ccc(-c2nc3cc(C(C)C)ccc3o2)cc1NC(=O)c1ccc(C)c(Cl)c1	20.6µM*	2.1%	x	18.4µM*	-5.0%	-1.0%
CCc1nc(Nc2ccc(OC)c(OC)c2)c2nnn(Cc3ccccc3Cl)c2n1	-113.5%	2.2%	-64.8*	16.4µM*	-30.4%	u
CCN(CC)C(=O)C1=C(C)N(CCCOC)C(=O)C(CC(=O)NCc2cccs2)C1 (stereo not drawn)	1.7%	x	19.5	-3.6%	-1.7%	-3.1%
CC(=O)OC1CC[C@@]2(C)C3=CC(=O)[C@]4(C)C(CC5OC6(OCC(C)CC6Br)C(C)C54)C3CC[C@H]2C1 (stereo partly drawn)	-8.1%	4.5%[56.1 µM]	x	-13.2%	x	x
OCCN1CCN(Cc2ccc3c(c2)CN(Cc2cnc(-c4ccccc4)s2)CCO3)CC1	4.5%	x	x	-22.0%	x	x
Cn1c(=O)c([N+](=O)[O-])c(NCC(O)c2ccccc2)c2ccccc21 (stereo not drawn)	u	5.3%	17.4	18.4µM*	0.1%	-5.5%
O=C(Nc1cccc(C(F)(F)F)c1)c1cc(-c2ccc(Cl)cc2)on1	u	1.8%	x	u	-8.9%	u
CCCCC(=O)N/N=C/c1ccc(-c2ccc([N+](=O)[O-])cc2)o1	u	0.0%	-21.0	16.4µM*	-30.9%	9.0%
CC(C)(C)OC(=O)N1CCC(NC(=O)c2[nH]cnc2C(=O)Nc2ccc(Br)cc2F)CC1	20.6µM*	x	2.3	18.4µM*	-4.9%	15.0%
CC(C)CCNC(=O)CN(Cc1ccc2c(c1)OCO2)C(=O)CCC(=O)Nc1ccccn1	-16.1%	3.9%	-4.7	-29.9%	12.6%	-19.3%
SMILES	DT40 TDP1 CPT	TDP1 inh	IL-1B inflam inh	DT40 TDP1 no CPT	HepG2 viability	TGFb SMAD3 inh
Cc1ccc2oc(C(Cl)(Cl)Cl)cc(=O)c2c1	4.61µM*	7.1%	-99.9*	5.8µM*	-30.0%	u
Cc1ccc2c(c1)-n1c(nc3cc(F)ccc3c1=O)C(Cc1ccc(O)cc1)NC2=O (stereo not drawn)	x	3.4%	x	x	x	x
Cc1cc(Br)cn2c(Cc3ccccc3)c(-c3ccc(C#N)cc3)nc12	18.4µM*	x	-2.9	u	-34.6%	u
CCCN(CCC)c1ccc(/C=C/c2sc3ccccc3[n+]2CCCCI)cc1	0.316µM*	x	x	0.316µM*	14.1µM*	6.31µM*
CNS(=O)(=O)c1ccc(Oc2ccc(S(=O)(=O)NC)cc2)cc1	14.6µM*	2.4%	-6.7	u	-41.7%	-7.7%
COc1cc(-c2nc(-c3ccccc3)c(-c3cccs3)[nH]2)cc(OC)c1O	u	9.8%	u	u	-67.0%	u
O=c1c2ccccc2nc(-c2ccccc2)n1O	2.06µM*	x	0.0	-2.1%	3.9%	-7.2%
COC(=O)c1cccc(NC(=O)/C(=C\c2ccccc2)NC(=O)c2ccccc2Cl)c1	u	-3.1%	-7.0	u	-21.7%	-0.6%
CC1CC(O)CC(C)(C)C1 (stereo not drawn)	3.1%	x	x	-2.7%	x	x
COc1cccc(N2CCN(S(=O)(=O)c3cc4c(cc3Cl)NC(=O)CO4)CC2)c1	8.6%	x	14.3	-9.9%	2.4%	30.2%
CCOCCOC(=O)C1=C(C)NC2=C(C(=O)CC(c3cccs3)C2)C1c1ccsc1 (stereo not drawn)	u	-1.0%	-19.8	u	-13.7%	1.8%
Cc1ccc(NC(=S)N(CCN(C)C)C(C)c2ccco2)cc1C (stereo not drawn)	18.4µM*	0.0%	-18.6	u	11.7%	0.0%
Cc1ccc(C)c(NC(=O)N2CCN(c3nnc(C)c4c(C)n(-c5ccccc5)nc34)CC2)c1	-12.0%	7.1%	x	-2.8%	-17.4%	-17.1%
CN1CCCC(CC2c3ccccc3Sc3ccccc32)C1 (stereo not drawn)	u	x	-57.5*	8.05µM*	-42.8%	-18.8%
CC(=O)N1c2ccc(S(=O)(=O)N3CCCCC3)cc2CC1C(=O)NCc1cccc(Cl)c1 (stereo not drawn)	10.0%	4.5%	-23.2	u	-2.4%	-7.0%
O=C(COC(=O)CCC1CCCC1)Nc1ccccc1Br	-23.8%	79.4µM*	0.0	-7.2%	5.7%	1.7%

Compound activity from PubChem BioAssay.
